“And” between values parts separate entries of the source, which are not always exact repeats. Equal values may be shown once. Inconclusive results are not listed. The source made the active and inactive calls. The calls were made as follows, unless noted: active = hit-call score of the fitted dose curve at least 0.9, where 1 is the maximum; inconclusive = response in the unintended direction; inactive = score below 0.9.
Assays:
[1] = tested on: guinea pig Dopamine Transporter (DAT), gene 100714898; assay: NVS_TR_gDAT: NovaScreen (NVS) Transporter Assay for guinea pig Dopamine Transporter (DAT) (AID 2283369);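 also: active compounds lower bound radioligand signal relative to DMSO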
Summary of the method: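 Radioligand displacement on membranes from guinea pig striatum, 2 h exposure, bound label counted by filtration and scintillation. Tested at 25 uM in duplicate, then actives in concentration series to 50 uM; DMSO as negative control.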

[2] = molecular target: human Dopamine Transporter (DAT), SLC6A3 (gene 6531) (UniProt Q01959); assay: NVS_TR_hDAT: NovaScreen (NVS) Transporter Assay for human Dopamine Transporter (DAT) (AID 2283374);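 also: activity means loss of bound radioligand signal relative to DMSO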
Summary of the method: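 hDAT membranes + tritiated/iodinated radioligand, competitive displacement; 1 h; filter scintillation readout. Single conc 25 uM (duplicate), then conc-response for actives. DMSO = negative control.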

[3] = molecular target: Estrogen receptor beta (Homo sapiens) (UniProt Q92731); assay: OT_ER_ERbERb_1440: Odyssey Thera (OT) 24-hour HEK293T Protein-Complementation Assay for Estrogen Receptor-beta/-beta Homodimer (AID 2283380);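 also: scored as signal increase over DMSO baseline for both agonists and antagonists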
Summary of the method: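 HEK293T cells stably expressing ER beta LBD (aa 310-547) homodimer fragment-complementation reporter, dosed 24 h. Cells formaldehyde-fixed, Draq5-stained; gain in nuclear (agonist) or nuclear plus cytoplasmic (antagonist) fluorescence versus DMSO read by laser scanning cytometry.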

[4] = molecular target: Estrogen receptor (Homo sapiens) (UniProt P03372); assay: OT_ERa_GFPERaERE_0480: Odyssey Thera (OT) 8-hour HeLa Transcription Induction Assay for Estrogen Receptor (AID 2283381; active = hit-call score of the fitted dose curve at least 0.9, where 1 is the maximum; inactive = score below 0.9)
Summary of the method: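 An 8 h HeLa transcription-induction format with a GFP reporter under ERE control, read by fluorescence microscopy; single endpoint fitted positively with DMSO as baseline.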

[5] = molecular target: Bile acid receptor (Homo sapiens) (UniProt Q96RI1); assay: OT_FXR_FXRSRC1_0480: Odyssey Thera (OT) 8-hour HEK293T Protein-Complementation Assay for Farnesoid X receptor/SRC-1 Co-activator (AID 2283383)
Summary of the method: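 Readings were taken 8 h after dosing HEK293T cells in a split-reporter complementation format pairing FXR with SRC-1. Increased fluorescence relative to DMSO-treated wells defined activity.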

[6] = molecular target: Bile acid receptor (Homo sapiens) (UniProt Q96RI1); assay: OT_FXR_FXRSRC1_1440: Odyssey Thera (OT) 24-hour HEK293T Protein-Complementation Assay for Farnesoid X receptor/SRC-1 Co-activator (AID 2283384)
Summary of the method: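 Single endpoint, analysed for increased fluorescence against DMSO controls. HEK293T cells carrying FXR and SRC-1 linked to complementary reporter halves were exposed to chemicals for 24 h before reading.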

[7] = molecular target: Retinoic acid receptor RXR-alpha (Homo sapiens) (UniProt P19793); assay: OT_NURR1_NURR1RXRa_0480: Odyssey Thera (OT) 8-hour HEK293T Protein Complementation Assay for Nurr1/retinoid X receptor (RXR) (AID 2283385)
Summary of the method: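 Gain in fluorescent complementation signal over DMSO, measured 8 hours after chemical dosing of human kidney HEK293T cells, indicated enhanced Nurr1–RXRα association.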

[8] = molecular target: Retinoic acid receptor RXR-alpha (Homo sapiens) (UniProt P19793); assay: OT_NURR1_NURR1RXRa_1440: Odyssey Thera (OT) 24-hour HEK293T Protein Complementation Assay for Nurr1/retinoid X receptor (RXR) (AID 2283386)
Summary of the method: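 Cell-based binding reporter: HEK293T cells, 24 h exposure, fluorescence-detected fragment complementation, DMSO as baseline.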

[9] = molecular target: Peroxisome proliferator-activated receptor gamma (Homo sapiens) (UniProt P37231); assay: OT_PPARg_PPARgSRC1_0480: Odyssey Thera (OT) 8-hour Protein-Complementation Assay for Peroxisome Proliferator-activated Receptor Gamma / SRC-1 Co-activator (AID 2283387);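 also: nuclear to cytoplasmic split Venus YFP fluorescence ratio reporting PPARg SRC-1 interaction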
Summary of the method: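 Split-YFP (IFP1/IFP2) PPARg/SRC-1 reporter, HEK293T, 37 °C, 5% CO2; 8 h compound; formaldehyde fix + Draq5; high-content imaging, N/C ratio, ≥350 cells/image, positive direction vs DMSO.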

[10] = molecular target: Peroxisome proliferator-activated receptor gamma (Homo sapiens) (UniProt P37231); assay: OT_PPARg_PPARgSRC1_1440: Odyssey Thera (OT) 24-hour Protein-Complementation Assay for Peroxisome Proliferator-activated Receptor Gamma/ SRC-1 Co-activator (AID 2283388);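 also: nuclear to cytoplasmic ratio of reconstituted Venus YFP fluorescence in fixed imaged cells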
Summary of the method: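 Readout is the 488 nm N/C fluorescence ratio from fixed, Draq5-stained HEK293T cells after 24 h compound exposure. Cells carried transiently transfected PPARg and SRC-1 fused to Venus fragments, transfected 48 h before treatment.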

[11] = molecular target: Norway rat Vesicular Monoamine Transporter (VMAT2), neurotransmitter transporter, Slc18a2 (gene 25549) (UniProt Q01827); assay: NVS_TR_rVMAT2: NovaScreen (NVS) Transporter Assay for Norway rat Vesicular Monoamine Transporter (VMAT2), neurotransmitter transporter (AID 2283376);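 also: actives lower the bound radioligand signal below the DMSO level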
Summary of the method: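 Filter-based scintillation counting of radioligand bound to rat forebrain-derived VMAT2 protein, cell-free, 1 h post-dose. Signal loss relative to DMSO control scored; single-concentration duplicate screen (25 uM) followed by concentration-response testing of actives.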

[12] = molecular target: Agonist Androgen Response Element (ARE), AR (gene 367) (UniProt P10275); assay: OT_AR_ARELUC_AG_1440: Odyssey Thera (OT) 24-hour CHO-K1 Luciferase Assay for Agonist Androgen Response Element (ARE) (AID 2283379)
Summary of the method: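 Gain-of-signal reporter endpoint: cells (CHO-K1, hamster) are treated 24 h, luciferin/ATP reagent added, and luminescence compared with DMSO baseline.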

[13] = CEETOX_H295R_11DCORT: CeeTox H295R High-throughput Steroidogenesis Assay for 11-Deoxycortisol (11DCORT) (AID 2283432; active = hit-call score of the fitted dose curve at least 0.9, where 1 is the maximum; inactive = score below 0.9); settings: actives raise or lower the signal
Summary of the method: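 Steroidogenesis in human H295R cells: 48 h chemical exposure after forskolin priming, 11-deoxycortisol measured by LC-MS/MS.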

[14] = CEETOX_H295R_OHPREG: CeeTox H295R High-throughput Steroidogenesis Assay for OH-Pregnenolone (OHPREG) (AID 2283434; active = hit-call score of the fitted dose curve at least 0.9, where 1 is the maximum; inactive = score below 0.9); settings: actives raise or lower the signal
Summary of the method: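 H295R, 10 uM forskolin pre-stim 48 h; test chemical 48 h, 0.1% DMSO final. MTBE extraction, reverse-phase C18 HPLC-ESI+ MS/MS of medium. Gain/loss vs DMSO; viability by MTT in same wells.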

[15] = molecular target: human Serotonin Transporter (SERT), SLC6A4 (gene 6532) (UniProt P31645); assay: NVS_TR_hSERT: NovaScreen (NVS) Transporter Assay for human Serotonin Transporter (SERT) (AID 2283372)
Summary of the method: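 Human platelet membrane preparation; displacement of radioligand from serotonin transporter measured after 1 h by filtration and scintillation counting. Single 25 uM duplicate screen, then concentration series for actives, with DMSO as negative baseline.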

[16] = molecular target: rat Serotonin Transporter (SERT), Slc6a4 (gene 25553) (UniProt P31652); assay: NVS_TR_rSERT: NovaScreen (NVS) Transporter Assay for rat Serotonin Transporter (SERT) (AID 2283375)
Summary of the method: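 Radioligand binding with competitive displacement on rat forebrain membrane preparations, counted by filtration and scintillation after 1 h. Primary single-point duplicates at 25 uM; active chemicals followed up in concentration-response. DMSO served as baseline.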

[17] = molecular target: mouse Estrogen Receptor alpha (Era), Esr1 (gene 13982) (UniProt P19785); assay: NVS_NR_mERa: NovaScreen (NVS) Nuclear Receptor Binding Assay for mouse Estrogen Receptor alpha (Era) (AID 2283378);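 also: hit means loss of bound radioligand signal relative to DMSO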
Summary of the method: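 Filter radiodetection of radioligand displacement from extracted receptor protein, measured 18 h post-dose. Single 25 uM concentration in duplicate initially, with concentration-series follow-up. Binding loss fitted relative to DMSO.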

[18] = molecular target: human Norepinephrine Transporter (NET), SLC6A2 (gene 6530) (UniProt P23975); assay: NVS_TR_hNET: NovaScreen (NVS) Transporter Assay for human Norepinephrine Transporter (NET) (AID 2283377);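 also: cell-free membrane protein extracted from CHO cells expressing human NET; displacement of radioligand from human NET seen as loss of scintillation signal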
Summary of the method: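 CHO cell extracts expressing the transporter; tritiated or iodinated tracer displaced competitively; filtration plus scintillation readout at 1 h. Single-point duplicates at 25 uM, concentration series for follow-up; activity = signal drop relative to DMSO.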

[19] = molecular target: Estrogen receptor (Homo sapiens) (UniProt P03372); assay: OT_ERa_GFPERaERE_0120: Odyssey Thera (OT) 2-hour HeLa Transcription Induction Assay for Estrogen Receptor (AID 2283382)
Summary of the method: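 Two-hour compound treatment of HeLa cells preceded microscopy imaging of an inducible fluorescent reporter. Image-based quantification gave one endpoint, analysed for signal increase relative to DMSO controls.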

Sequence of human Dopamine Transporter (DAT), SLC6A3 (gene 6531) (Q01959 whole entry, looked up): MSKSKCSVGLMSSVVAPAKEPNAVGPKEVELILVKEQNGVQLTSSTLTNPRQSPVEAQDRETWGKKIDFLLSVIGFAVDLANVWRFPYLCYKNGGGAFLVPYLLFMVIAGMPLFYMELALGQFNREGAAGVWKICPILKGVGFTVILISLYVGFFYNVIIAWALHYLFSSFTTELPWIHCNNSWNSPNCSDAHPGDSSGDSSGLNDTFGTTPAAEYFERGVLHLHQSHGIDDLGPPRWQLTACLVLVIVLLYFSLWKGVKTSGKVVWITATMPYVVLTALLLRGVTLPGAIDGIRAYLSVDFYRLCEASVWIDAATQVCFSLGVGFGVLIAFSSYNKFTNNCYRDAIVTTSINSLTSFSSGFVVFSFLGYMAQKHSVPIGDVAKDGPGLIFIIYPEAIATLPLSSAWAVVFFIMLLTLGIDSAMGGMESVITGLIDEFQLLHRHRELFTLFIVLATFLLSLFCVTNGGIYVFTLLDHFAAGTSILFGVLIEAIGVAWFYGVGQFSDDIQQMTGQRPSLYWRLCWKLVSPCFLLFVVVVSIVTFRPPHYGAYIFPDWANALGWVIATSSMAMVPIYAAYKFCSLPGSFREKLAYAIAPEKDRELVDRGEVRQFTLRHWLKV
Sequence of Retinoic acid receptor RXR-alpha (Homo sapiens) (P19793 whole entry, looked up, the tested form may be a part): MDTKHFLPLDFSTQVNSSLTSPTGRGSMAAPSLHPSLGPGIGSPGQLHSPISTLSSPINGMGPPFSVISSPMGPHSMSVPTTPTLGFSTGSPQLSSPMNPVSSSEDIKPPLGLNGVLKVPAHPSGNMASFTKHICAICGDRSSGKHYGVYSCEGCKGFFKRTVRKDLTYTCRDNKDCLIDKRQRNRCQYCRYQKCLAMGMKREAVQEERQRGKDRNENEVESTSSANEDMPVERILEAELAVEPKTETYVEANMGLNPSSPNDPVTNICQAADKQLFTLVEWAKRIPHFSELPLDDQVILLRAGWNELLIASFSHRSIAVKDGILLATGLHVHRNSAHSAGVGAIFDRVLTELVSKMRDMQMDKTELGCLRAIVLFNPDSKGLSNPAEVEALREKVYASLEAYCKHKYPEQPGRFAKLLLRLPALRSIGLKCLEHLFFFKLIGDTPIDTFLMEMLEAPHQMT
Sequence of Estrogen receptor beta (Homo sapiens) (Q92731 whole entry, looked up, the tested form may be a part): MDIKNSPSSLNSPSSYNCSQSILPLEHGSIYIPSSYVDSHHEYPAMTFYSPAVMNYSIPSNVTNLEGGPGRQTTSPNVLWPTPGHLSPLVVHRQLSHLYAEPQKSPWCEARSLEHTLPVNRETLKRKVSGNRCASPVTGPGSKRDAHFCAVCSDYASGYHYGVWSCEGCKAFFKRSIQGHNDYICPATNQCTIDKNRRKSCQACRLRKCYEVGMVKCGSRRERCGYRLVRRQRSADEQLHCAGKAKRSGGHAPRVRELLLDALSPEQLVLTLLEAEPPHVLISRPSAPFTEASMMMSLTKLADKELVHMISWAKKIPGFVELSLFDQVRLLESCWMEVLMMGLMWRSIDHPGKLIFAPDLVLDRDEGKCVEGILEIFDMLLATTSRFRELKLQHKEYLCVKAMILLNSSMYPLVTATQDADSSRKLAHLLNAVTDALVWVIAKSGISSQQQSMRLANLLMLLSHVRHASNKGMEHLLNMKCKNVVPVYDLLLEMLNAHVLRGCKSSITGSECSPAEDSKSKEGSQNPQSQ
Sequence of Peroxisome proliferator-activated receptor gamma (Homo sapiens) (P37231 whole entry, looked up, the tested form may be a part): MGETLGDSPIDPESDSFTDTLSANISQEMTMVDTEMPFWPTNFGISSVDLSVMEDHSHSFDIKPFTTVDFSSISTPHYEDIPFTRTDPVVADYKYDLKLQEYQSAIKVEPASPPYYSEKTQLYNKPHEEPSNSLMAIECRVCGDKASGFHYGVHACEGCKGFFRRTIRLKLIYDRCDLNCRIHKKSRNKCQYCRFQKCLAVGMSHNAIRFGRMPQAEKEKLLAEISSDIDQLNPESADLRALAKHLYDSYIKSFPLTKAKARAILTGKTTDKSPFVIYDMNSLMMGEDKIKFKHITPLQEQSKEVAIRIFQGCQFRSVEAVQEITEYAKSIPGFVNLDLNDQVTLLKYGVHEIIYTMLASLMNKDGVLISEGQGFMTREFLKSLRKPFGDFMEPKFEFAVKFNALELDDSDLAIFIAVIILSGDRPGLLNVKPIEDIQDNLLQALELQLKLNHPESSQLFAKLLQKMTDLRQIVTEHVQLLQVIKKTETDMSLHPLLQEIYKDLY
Sequence of Estrogen receptor (Homo sapiens) (P03372 whole entry, looked up): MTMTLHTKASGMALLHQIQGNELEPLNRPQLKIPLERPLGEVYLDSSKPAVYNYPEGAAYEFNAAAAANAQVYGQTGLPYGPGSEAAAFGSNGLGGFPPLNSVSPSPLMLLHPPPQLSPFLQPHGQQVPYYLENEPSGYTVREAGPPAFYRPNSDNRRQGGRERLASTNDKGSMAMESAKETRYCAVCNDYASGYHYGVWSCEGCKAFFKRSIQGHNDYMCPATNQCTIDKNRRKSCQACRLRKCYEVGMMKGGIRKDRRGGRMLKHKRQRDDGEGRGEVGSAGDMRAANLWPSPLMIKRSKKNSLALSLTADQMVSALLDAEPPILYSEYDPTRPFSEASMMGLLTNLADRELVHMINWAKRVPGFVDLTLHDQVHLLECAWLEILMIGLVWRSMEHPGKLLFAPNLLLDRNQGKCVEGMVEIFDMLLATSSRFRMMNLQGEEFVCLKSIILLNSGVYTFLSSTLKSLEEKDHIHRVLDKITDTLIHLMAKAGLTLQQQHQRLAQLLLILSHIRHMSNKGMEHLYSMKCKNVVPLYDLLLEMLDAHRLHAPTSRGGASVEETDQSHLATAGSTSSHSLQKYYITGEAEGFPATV
Sequence of Bile acid receptor (Homo sapiens) (Q96RI1 whole entry, looked up): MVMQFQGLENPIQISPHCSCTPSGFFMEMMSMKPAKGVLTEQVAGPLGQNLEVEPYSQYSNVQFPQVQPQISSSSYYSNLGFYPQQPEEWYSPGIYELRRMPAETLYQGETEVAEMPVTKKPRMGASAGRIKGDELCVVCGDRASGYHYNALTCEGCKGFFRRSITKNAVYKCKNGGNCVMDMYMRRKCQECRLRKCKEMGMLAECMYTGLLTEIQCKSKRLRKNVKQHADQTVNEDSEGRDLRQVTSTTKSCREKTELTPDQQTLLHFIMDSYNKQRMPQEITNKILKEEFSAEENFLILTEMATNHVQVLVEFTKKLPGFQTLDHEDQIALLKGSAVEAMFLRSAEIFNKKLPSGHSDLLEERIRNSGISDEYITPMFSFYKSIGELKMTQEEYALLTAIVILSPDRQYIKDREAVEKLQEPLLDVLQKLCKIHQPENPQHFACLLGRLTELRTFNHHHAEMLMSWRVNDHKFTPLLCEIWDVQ
Sequence of human Norepinephrine Transporter (NET), SLC6A2 (gene 6530) (P23975 whole entry, looked up): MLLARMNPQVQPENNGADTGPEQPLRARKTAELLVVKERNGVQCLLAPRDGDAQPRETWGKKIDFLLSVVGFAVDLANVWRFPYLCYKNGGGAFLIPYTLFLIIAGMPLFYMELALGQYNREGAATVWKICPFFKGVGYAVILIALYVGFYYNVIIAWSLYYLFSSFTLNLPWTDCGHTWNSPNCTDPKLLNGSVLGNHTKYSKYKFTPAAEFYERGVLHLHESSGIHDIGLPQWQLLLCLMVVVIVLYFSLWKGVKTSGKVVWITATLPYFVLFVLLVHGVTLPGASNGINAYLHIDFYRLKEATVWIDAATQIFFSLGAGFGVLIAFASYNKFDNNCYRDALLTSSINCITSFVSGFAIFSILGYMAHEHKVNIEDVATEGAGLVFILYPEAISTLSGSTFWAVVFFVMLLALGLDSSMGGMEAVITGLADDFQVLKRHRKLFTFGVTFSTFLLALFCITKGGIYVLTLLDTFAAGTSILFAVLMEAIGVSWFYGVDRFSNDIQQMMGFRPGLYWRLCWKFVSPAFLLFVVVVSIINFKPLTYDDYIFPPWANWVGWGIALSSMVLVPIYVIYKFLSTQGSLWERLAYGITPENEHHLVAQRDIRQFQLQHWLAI
Sequence of Norway rat Vesicular Monoamine Transporter (VMAT2), neurotransmitter transporter, Slc18a2 (gene 25549) (Q01827 whole entry, looked up): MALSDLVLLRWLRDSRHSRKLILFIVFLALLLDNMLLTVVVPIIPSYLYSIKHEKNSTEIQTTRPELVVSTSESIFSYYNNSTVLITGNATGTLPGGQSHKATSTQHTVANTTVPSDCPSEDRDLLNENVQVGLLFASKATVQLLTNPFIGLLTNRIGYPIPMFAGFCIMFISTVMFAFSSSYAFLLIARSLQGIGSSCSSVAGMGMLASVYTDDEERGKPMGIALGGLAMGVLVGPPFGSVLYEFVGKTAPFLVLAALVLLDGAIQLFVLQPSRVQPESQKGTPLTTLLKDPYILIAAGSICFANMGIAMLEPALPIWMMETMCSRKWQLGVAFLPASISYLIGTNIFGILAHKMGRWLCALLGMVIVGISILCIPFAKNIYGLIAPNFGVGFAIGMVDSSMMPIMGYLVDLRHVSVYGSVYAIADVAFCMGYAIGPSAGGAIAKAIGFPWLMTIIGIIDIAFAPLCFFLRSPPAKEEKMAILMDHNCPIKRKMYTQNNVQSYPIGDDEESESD
Sequence of human Serotonin Transporter (SERT), SLC6A4 (gene 6532) (P31645 whole entry, looked up): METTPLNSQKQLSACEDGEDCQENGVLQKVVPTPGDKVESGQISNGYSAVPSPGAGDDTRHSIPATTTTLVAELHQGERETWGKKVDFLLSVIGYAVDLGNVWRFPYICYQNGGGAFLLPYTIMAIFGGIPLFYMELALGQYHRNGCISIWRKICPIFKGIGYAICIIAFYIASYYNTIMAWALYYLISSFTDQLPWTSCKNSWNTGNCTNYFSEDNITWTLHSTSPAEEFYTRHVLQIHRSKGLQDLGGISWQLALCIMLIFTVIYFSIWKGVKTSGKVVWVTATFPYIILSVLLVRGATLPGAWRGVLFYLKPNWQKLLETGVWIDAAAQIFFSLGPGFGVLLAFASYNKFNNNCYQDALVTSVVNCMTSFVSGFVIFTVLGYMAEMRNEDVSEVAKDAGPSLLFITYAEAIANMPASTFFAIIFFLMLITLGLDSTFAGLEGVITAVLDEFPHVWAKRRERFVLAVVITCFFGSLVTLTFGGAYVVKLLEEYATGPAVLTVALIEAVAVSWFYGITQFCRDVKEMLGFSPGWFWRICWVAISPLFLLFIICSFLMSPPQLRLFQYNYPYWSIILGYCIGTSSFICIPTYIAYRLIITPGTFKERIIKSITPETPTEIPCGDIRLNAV

## CCOc1cc(C(C)(C)C)ccc1C1COC(c2c(F)cccc2F)=N1 (centres undefined)
[1]
  outcome: inactive
[2]
  outcome: inactive
[3]
  outcome: inactive
[4]
  outcome: inactive
[5]
  AC50: 1.27 µM (active)
[6]
  AC50: 31.6 µM (active)
[7]
  outcome: inactive
[8]
  AC50: 18.5 µM (active) and 20.6 µM (active)
[9]
  outcome: inactive
[10]
  outcome: inactive

## N#Cc1c[nH]cc1-c1cccc2c1OC(F)(F)O2
[11]
  outcome: inactive
[4]
  outcome: inactive
[8]
  outcome: inactive
[9]
  outcome: inactive
[10]
  outcome: inactive

## COCc1cnc(C2=NC(C)(C(C)C)C(=O)N2)c(C(=O)O)c1 (centres undefined)
[12]
  outcome: inactive
[3]
  outcome: inactive
[4]
  outcome: inactive
[6]
  outcome: inactive
[7]
  outcome: inactive
[8]
  outcome: inactive
[9]
  outcome: inactive
[10]
  outcome: inactive
[13]
  outcome: inactive
[14]
  outcome: inactive

## Clc1nc(Cl)nc(Nc2ccccc2Cl)n1
[11]
  outcome: inactive
[3]
  outcome: inactive
[4]
  outcome: inactive
[7]
  outcome: inactive
[8]
  outcome: inactive
[9]
  outcome: inactive
[10]
  outcome: inactive
[13]
  outcome: inactive
[14]
  outcome: inactive

## CNC(=O)Oc1cccc2ccccc12
[15]
  outcome: inactive
[16]
  AC50: 7.36 µM (active)
[17]
  outcome: inactive
[4]
  outcome: inactive
[6]
  outcome: inactive
[7]
  outcome: inactive
[14]
  outcome: inactive

## CC(C)N1C(=O)c2ccccc2NS1(=O)=O
[15]
  outcome: inactive
[18]
  AC50: 14.2 µM (active)
[4]
  outcome: inactive
[19]
  outcome: inactive
[9]
  outcome: inactive
[10]
  outcome: inactive

## CC(C)=CC1C(C(=O)OCc2coc(Cc3ccccc3)c2)C1(C)C (centres undefined)
[2]
  AC50: 25 µM (active)
[18]
  AC50: 10.2 µM (active)
[4]
  outcome: inactive
[19]
  outcome: inactive
[5]
  AC50: 39.6 µM (active)
[6]
  outcome: inactive
[7]
  outcome: inactive
[8]
  AC50: 20.3 µM (active)
[9]
  outcome: inactive
[10]
  outcome: inactive

## COC(=O)c1c(C(F)F)nc(C(F)(F)F)c(C2=NCCS2)c1CC(C)C
[12]
  outcome: inactive
[3]
  AC50: 43.7 µM (active)
[4]
  outcome: inactive
[7]
  outcome: inactive
[8]
  outcome: inactive
[9]
  outcome: inactive
[10]
  outcome: inactive

## CC1(C)C(C(=O)OC(C#N)c2cccc(Oc3ccccc3)c2)C1(C)C (centres undefined)
[1]
  AC50: 15.8 µM (active)
[2]
  AC50: 9.99 µM (active)
[3]
  outcome: inactive
[4]
  outcome: inactive
[5]
  AC50: 2.05 µM (active)
[6]
  AC50: 5.39 µM (active)
[7]
  outcome: inactive
[8]
  outcome: inactive
[9]
  outcome: inactive
[10]
  outcome: inactive

Source: PubChem BioAssay (EPA / NIEHS)
